From PubChem BioAssay come the findings set out here.

In assay [1] the test system is Wnt5a (protein binding on small-molecule microarray). In words: Wnt5a binders on small-molecule microarray, primary screen, biophysical, 635/667 nm fluorescence (AID 1142).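 Further: fluorescence read at 667 nm with signal to noise per printed feature.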 The following applies: 635 nm fluorescence, higher = more signal.
Assay [2] in a line: cell viability in Huh7 cells, primary screen, cytotoxicity control for HCV replication inhibitor project, CellTiter-Glo luminescence, basal, 48 h (AID 1143).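 Further: Huh7 hepatoma cells carrying a hepatitis C replication reporter with no stimulus; test concentration not given here.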 The conditions noted are these: Huh7 HCV replicon, higher = more signal, called active from +8 up or from −8 down. For orientation: ATP-based viability assays read luminescence as a measure of living cells.
Assay [3] in a line: P. aeruginosa biofilm formation inhibitors, primary screen, PAO1 strain, BacTiter-Glo luminescence, LB-PBS (AID 1144). The conditions noted are these: 12 h, higher = more signal.
Assay [4] is described as follows: CREB reporter modulators without forskolin, primary screen, cell-based, PC12, CRE-LacZ reporter, unstimulated (AID 1145). The following applies: no forskolin, luminescence, 4.5 h, higher = more signal, called active from +8 up or from −8 down.
Assay [5] is described as follows: CREB reporter modulators under forskolin, primary screen, cell-based, PC12, CRE-LacZ reporter, forskolin-stimulated (AID 1146).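 Further: PC12 cells with 6xCRE LacZ reporter stimulated by forskolin 10 µM; beta-galactosidase reporter signal reflecting CREB driven transcription.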 The following applies: luminescence, 4.5 h, higher = more signal, called active from +8 up or from −8 down.
For assay [6], the target named is Streptavidin (Streptomyces avidinii) (UniProt P22629). Description: streptavidin binders on small-molecule microarray, primary screen, artefact control for SMM compound annotation, biophysical, 635/667 nm fluorescence (AID 1147).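 Further: signal reflects streptavidin binding to arrayed compounds as a control protein.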 The following applies: streptavidin binding, higher = more signal.
Assay [7] in a line: small-molecule binders of probe aInhba, primary screen, biochemical, small-molecule microarray, 635/667 nm fluorescence (AID 1148).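 Further: score merges 667nm spot fluorescence with signal-to-noise for antibody binding to printed compounds.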 The conditions noted are these: higher = more signal.
For assay [8], the target named is Torsin-1A (Homo sapiens) (UniProt O14656). In words: torsin A binders from cell lysate, primary screen, small-molecule microarray, wild-type, 635/667 nm (AID 1149). The following applies: COS7 hTOR1A-WT lysate, 635 nm fluorescence, higher = more signal.
Assay [9] has the same target. In words: small-molecule binders of mutant TOR1A in lysate, primary screen, cell lysate, small-molecule microarray, COS7 lysate, 635/667 nm fluorescence (AID 1150).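 Further: score pools 667 nm emission and signal to noise measuring lysate protein binding.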 The following applies: COS7 hTOR1A mutant lysate, 635 nm fluorescence, higher = more signal.
The test system of assay [10] is Sonic hedgehog protein (Shh). Description: small-molecule binders of Shh protein, primary screen, biochemical, small-molecule microarray, 635/667 nm fluorescence (AID 1151).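 Further: Shh protein binding to compounds spotted on small-molecule microarray slides; score combines spot fluorescence intensity with signal-to-noise across triplicate slides.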 The conditions noted are these: small-molecule microarray binding, 635 nm fluorescence; higher = more signal.
A short description of assay [11]: E. coli DRC41 culture turbidity changes, primary screen, E. coli filamentation inducer project, strain DRC41, OD650, 48 h (AID 1152).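 Further: E. coli MC1000 strain DRC41 lacking acrAB efflux pump and sulA.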 The conditions noted are these: E. coli DRC41 (acrAB sulA), higher = more signal, called active from +8 up or from −8 down.
Assay [12] in a line: small-molecule binders of probe aLefty1, primary screen, biochemical, small-molecule microarray, 635/667 nm fluorescence (AID 1153).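 Further: score merges spot fluorescence with signal-to-noise ratio from the scanned slide images.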 The following applies: higher = more signal.
Assay [13] is described as follows: PSAC antagonists in infected red cells, primary screen, cell-based, P. falciparum Indochina, OD700, 1 h (AID 1154). The conditions noted are these: P. falciparum Indochina infected RBC osmotic lysis, higher = more signal, called active from +8 up or from −8 down.
A short description of assay [14]: PSAC antagonists in infected red cells, primary screen, cell-based, P. falciparum Indochina, OD700, 2 h (AID 1155).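 Further: lysis reports solute entry through the parasite surface anion channel PSAC; channel blockers reduce lysis of infected cells.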 The conditions noted are these: P. falciparum Indochina infected erythrocytes, osmotic lysis OD700; higher = more signal, called active from +8 up or from −8 down.
Assay [15] can be described thus: osmotic lysis modulators in infected erythrocytes, primary screen, PSAC antagonist project, cell-based, P. falciparum Indochina, OD700, 3 h (AID 1156). The conditions noted are these: higher = more signal, called active from +8 up or from −8 down.
A short description of assay [16]: PSAC antagonists in infected red cells, primary screen, cell-based, P. falciparum Indochina, OD700, 18 h (AID 1157). The conditions noted are these: P. falciparum Indochina infected erythrocytes, osmotic lysis OD700, 18 h; higher = more signal, called active from +8 up or from −8 down.
A short description of assay [17]: modulators of S6 phosphorylation in cells, primary screen, cell-based, A549, cytoblot, luminescence, serum-stimulated (AID 1158).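 Further: serum-stimulated A549 lung adenocarcinoma cells; signal is phosphorylated S6 detected by cytoblot immunostaining with HRP secondary.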 The conditions noted are these: A549 phospho-S6 cytoblot, 5 h, higher = more signal.
In assay [18] the target is NADPH oxidase 2 (Homo sapiens) (UniProt P04839). In words: NOX2-dependent H2O2 signal modulators, primary screen, NOX inhibitor project, cell-based, HEK293-NOX2, PMA-stimulated, Amplex Red fluorescence (AID 1159). Further: test concentration not given here. The conditions noted are these: 45 min, higher = more signal, called active from +8 up or from −8 down.
Assay [19] concerns the target NADPH oxidase 4 (Homo sapiens) (UniProt Q9NPH5). In words: NOX4-dependent H2O2 signal modulators, primary screen, NOX inhibitor project, cell-based, HEK293-NOX4, tetracycline-induced, Amplex Red fluorescence (AID 1160). The conditions noted are these: 45 min, higher = more signal, called active from +8 up or from −8 down.
For assay [20], the target named is NADPH oxidase 5 (Homo sapiens) (UniProt Q96PH1). In words: NOX5-dependent H2O2 signal modulators, primary screen, NOX inhibitor project, cell-based, HEK293-NOX5, Amplex Red fluorescence (AID 1161). The following applies: HEK293-NOX5, ionomycin, 45 min, higher = more signal.

Activity calls are given as the source filed them. Unless noted, how the calls were made is not given here.

Sequence of Streptavidin (Streptomyces avidinii) (P22629 whole entry, looked up): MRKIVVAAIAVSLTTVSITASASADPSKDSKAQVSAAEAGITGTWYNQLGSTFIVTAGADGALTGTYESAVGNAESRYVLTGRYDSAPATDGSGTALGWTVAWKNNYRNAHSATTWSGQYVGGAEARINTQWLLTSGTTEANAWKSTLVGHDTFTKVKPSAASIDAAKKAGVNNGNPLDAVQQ
Sequence of NADPH oxidase 5 (Homo sapiens) (Q96PH1 whole entry, looked up): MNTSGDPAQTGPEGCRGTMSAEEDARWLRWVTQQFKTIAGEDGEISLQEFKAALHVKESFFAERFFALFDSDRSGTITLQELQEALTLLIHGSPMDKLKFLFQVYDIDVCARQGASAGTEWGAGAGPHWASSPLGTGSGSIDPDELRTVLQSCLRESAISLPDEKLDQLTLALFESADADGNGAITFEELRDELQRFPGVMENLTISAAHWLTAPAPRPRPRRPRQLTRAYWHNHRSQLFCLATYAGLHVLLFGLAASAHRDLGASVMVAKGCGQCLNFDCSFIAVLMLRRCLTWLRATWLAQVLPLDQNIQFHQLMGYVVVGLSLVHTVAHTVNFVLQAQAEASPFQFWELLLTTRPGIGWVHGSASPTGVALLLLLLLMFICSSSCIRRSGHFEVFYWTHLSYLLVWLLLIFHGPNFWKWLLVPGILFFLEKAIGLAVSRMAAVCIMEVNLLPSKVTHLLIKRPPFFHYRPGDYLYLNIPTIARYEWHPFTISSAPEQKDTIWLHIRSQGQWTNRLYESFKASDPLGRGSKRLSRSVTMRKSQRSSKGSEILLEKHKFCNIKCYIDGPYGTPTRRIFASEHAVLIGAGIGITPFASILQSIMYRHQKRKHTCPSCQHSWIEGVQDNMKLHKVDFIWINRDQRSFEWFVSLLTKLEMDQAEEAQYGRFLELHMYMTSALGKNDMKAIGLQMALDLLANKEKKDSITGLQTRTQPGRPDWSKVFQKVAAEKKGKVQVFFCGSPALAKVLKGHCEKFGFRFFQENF
Sequence of NADPH oxidase 4 (Homo sapiens) (Q9NPH5 whole entry, looked up): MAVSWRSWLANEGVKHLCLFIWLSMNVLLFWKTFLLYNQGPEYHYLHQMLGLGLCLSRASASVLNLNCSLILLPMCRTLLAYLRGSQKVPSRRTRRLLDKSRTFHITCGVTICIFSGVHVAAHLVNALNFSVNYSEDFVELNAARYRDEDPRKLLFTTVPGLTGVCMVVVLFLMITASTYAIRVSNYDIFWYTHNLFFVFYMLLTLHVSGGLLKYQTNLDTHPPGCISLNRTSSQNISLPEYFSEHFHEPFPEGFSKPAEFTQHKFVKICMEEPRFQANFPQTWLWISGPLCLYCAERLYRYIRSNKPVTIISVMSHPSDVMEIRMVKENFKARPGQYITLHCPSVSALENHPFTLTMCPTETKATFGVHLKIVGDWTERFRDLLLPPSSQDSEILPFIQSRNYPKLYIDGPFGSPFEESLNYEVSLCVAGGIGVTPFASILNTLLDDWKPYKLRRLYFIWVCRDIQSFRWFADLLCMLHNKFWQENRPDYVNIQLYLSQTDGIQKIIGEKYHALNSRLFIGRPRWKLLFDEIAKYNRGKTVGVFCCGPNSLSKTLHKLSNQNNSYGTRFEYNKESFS
Sequence of Torsin-1A (Homo sapiens) (O14656 whole entry, looked up): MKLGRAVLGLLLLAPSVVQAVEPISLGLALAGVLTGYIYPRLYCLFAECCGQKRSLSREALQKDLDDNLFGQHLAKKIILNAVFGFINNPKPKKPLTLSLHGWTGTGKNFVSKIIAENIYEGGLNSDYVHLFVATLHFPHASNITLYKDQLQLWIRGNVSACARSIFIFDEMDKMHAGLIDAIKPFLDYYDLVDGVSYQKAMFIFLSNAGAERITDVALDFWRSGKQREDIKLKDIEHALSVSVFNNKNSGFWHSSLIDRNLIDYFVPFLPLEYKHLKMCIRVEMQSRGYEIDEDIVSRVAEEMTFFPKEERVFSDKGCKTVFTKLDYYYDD
Sequence of NADPH oxidase 2 (Homo sapiens) (P04839 whole entry, looked up): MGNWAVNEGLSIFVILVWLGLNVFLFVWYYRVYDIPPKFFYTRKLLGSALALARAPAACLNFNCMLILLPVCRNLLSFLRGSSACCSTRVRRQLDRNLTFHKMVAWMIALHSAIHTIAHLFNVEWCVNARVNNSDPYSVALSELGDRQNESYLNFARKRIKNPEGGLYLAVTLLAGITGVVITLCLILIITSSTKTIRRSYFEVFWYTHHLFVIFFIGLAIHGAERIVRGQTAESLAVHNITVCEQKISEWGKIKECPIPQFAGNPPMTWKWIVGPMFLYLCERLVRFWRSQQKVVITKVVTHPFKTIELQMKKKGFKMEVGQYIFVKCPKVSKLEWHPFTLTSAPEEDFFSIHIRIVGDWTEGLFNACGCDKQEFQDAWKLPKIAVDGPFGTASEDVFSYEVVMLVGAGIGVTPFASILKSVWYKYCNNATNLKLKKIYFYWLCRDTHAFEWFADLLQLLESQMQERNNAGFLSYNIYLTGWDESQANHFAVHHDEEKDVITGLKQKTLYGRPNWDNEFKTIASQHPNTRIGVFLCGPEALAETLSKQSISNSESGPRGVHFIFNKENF

As to `CO[C@H]1O[C@H](CO)[C@@H](OC(=O)Nc2ccccc2)[C@H](OC(=O)c2cc3ccccc3[nH]2)[C@H]1OC(=O)c1cc2ccccc2[nH]1`, the composite z-score is 0.411 in assay [1]; -0.265 in assay [6]; 0.0636 in assay [7]; 0.289 with Torsin-1A (Homo sapiens) [8]; 0.311 with Torsin-1A (Homo sapiens) [9]; 1.3 in assay [10]. Also, the composite z-score in assay [12] is 0.214. Also, the z-score was -4.49 (inactive) in [2]; -0.735 (inactive) in assay [3]; -0.211 (inactive) in [4]; -0.331 (inactive) in assay [5]; 0.541 (inactive) in assay [11]; 0.909 (inactive) in [13]. Further, the z-score in [14] is -0.795 (inactive); in assay [15] it was 0.447 (inactive); in [16], -0.758 (inactive); in [17], 1.27; in assay [18], -6.27 (inactive); in assay [19], -0.405 (inactive). The molecule further returned a z-score in [20] of -2.16.
Turning to `COC(=O)[C@]1(CCS(=O)(=O)c2ccccc2)N=C(c2ccc(OCCCO)cc2)O[C@@H]1c1ccccc1N=[N+]=[N-]`, the composite z-score in assay [1] amounted to 1.21; in assay [6] it was 1.39; in [7], 0.438; with Torsin-1A (Homo sapiens) [8], 0.588; with Torsin-1A (Homo sapiens) [9], 0.453; in [10], 2.09. This molecule had a composite z-score in assay [12] of 0.569. Also, the z-score was -3.71 (inactive) in [2]; -0.731 (inactive) in assay [3]; 2.42 (inactive) in assay [4]; -0.889 (inactive) in assay [5]; -1.59 (inactive) in assay [11]; 29.4 (active) in assay [13]. Besides, the z-score is 27.2 (active) in assay [14]; 4.22 (inactive) in assay [15]; 6.59 (inactive) in assay [16]; 0.188 in assay [17]; -2.07 (inactive) in [18]; 0.661 (inactive) in assay [19]. The molecule further displayed a z-score in assay [20] of -2.01.
With `CC(C)(C)OC(=O)COc1cccc(C(=O)CCN2CCOCC2)c1`, the composite z-score is -0.143 in [1]; -0.081 in assay [6]; 0.034 in [7]; -1.01 with Torsin-1A (Homo sapiens) [8]; -0.646 with Torsin-1A (Homo sapiens) [9]; 0.216 in assay [10]. This molecule had a composite z-score in assay [12] of 0.265. Further, the z-score in assay [2] was -1.13 (inactive); in [3], 2.34 (inactive); in assay [4], 0.416 (inactive); in assay [5], 12.2 (active); in assay [11], 0.922 (inactive); in assay [13], 6.63 (inactive). The z-score is 1.21 (inactive) in assay [14]; -0.481 (inactive) in assay [15]; 0.548 (inactive) in assay [16]; 0.202 in assay [17]; -5.78 (inactive) in assay [18]; 1.09 (inactive) in [19]. In addition, the z-score in [20] is 2.12.
Regarding `COC(=O)[C@@]1(Cc2ccc(OC)cc2)[C@H]2c3cc(C(=O)N4CCCC4)n(CCO)c3C[C@H]2CN1C(=O)c1ccccc1`, the composite z-score in assay [1] was 0.925; in assay [6], 0.342; in [7], 0.372; with Torsin-1A (Homo sapiens) [8], -0.48; in the assay with Torsin-1A (Homo sapiens) [9], 1.44; in assay [10] it was -0.645. The molecule further returned a composite z-score in assay [12] of 0.399. In addition, the z-score in assay [2] was -0.794 (inactive); in assay [3] it was -0.14 (inactive); in assay [4] it was 0.773 (inactive); in [5] it was 1.41 (inactive); in [11], -1.72 (inactive); in assay [13], 2.85 (inactive). Further, the z-score in [14] is 0.766 (inactive); in assay [15], 1.66 (inactive); in [16], 0.815 (inactive); in assay [17], 0.604; in [18], -0.0722 (inactive); in assay [19] it was -2.96 (inactive). This molecule also gave a z-score in [20] of -4.86.
